Growth inhibition, inhibition and outcome data for 19 compounds are collected here from PubChem BioAssay.

Experiment [1] in a line: antimalarial activity against Dd2 strain (AID 2302;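 active means growth inhibition above 50% at the single 2 µM test dose, taken to imply half-maximal potency below 2 µM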;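 further: 0% = DMSO untreated growth and 100% = chloroquine plus artemisinin killed control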). Particulars: P. falciparum Dd2 in RBCs, LDH growth readout, 72 h; at 2 µM; active compounds read high.
Experiment [2] is described as follows: human hepatoma cell viability loss – ATP luminescence, cytotoxicity control for P. falciparum antimalarial project, primary screen (AID 2303;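 active means inhibition above 50%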;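 further: 0% = DMSO wells and 100% = digitonin-killed cells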). The following applies: HepG2 viability, 24-48 h, at 10 µM, active compounds read high.
Experiment [3] deals with L-lactate dehydrogenase (Plasmodium falciparum (isolate CDC / Honduras)) (UniProt Q27743). Briefly: PfLDH activity inhibition – cell lysate, 3D7 strain, counter-screen for P. falciparum growth inhibition project (AID 2304).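 Further: 0% = vehicle and 100% = reference inhibitor.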 Particulars: P. falciparum 3D7 crude extract, LDH APAD/NBT absorbance; at 2 µM; active compounds read high. For orientation: The purpose of a counterscreen is to sort out artefacts and off-target activity.

The nature of experiment [4]: inhibition of 3D7 malaria parasite growth – strain 3D7 (AID 2306).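 Further: 0% = DMSO wells and 100% = chloroquine plus artemisinin control wells.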 The following applies: P. falciparum 3D7 erythrocytic growth, LDH absorbance, 72 h; at 2 µM; active compounds read high.
Experiment [5] has as its target Calcium-dependent protein kinase 1 (Plasmodium falciparum (isolate 3D7)) (UniProt P62344). Description: PfCDPK1 kinase inhibitors, biochemical, TCAMS library (AID 1159585; cut-off not given, nearly all actives have IC50 up to about 0.98 µM;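 further: inhibitors leave more ATP so luminescence rises with inhibition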). The following applies: recombinant PfCDPK1, Kinase-Glo ATP depletion luminescence. On the technique in general: In Kinase-Glo more light means more ATP remaining.
For experiment [6], the target named is Plasmodium falciparum protein kinase 6 (PK6, PF3D7_1337100) (UniProt Q8IDW1). Briefly: PfPK6 kinase inhibitors, biochemical, TCAMS library (AID 1159586). The following applies: recombinant PfPK6, Kinase-Glo ATP depletion luminescence.
Experiment [7] concerns the target Protein kinase 7 (PK7), Plasmodium falciparum 3D7 (PF3D7_0213400) (UniProt Q7YTF7). Briefly: inhibition of Plasmodium PK7 catalytic activity – biochemical, TCAMS antimalarial set, Kinase-Glo luminescence (AID 1159587). The following applies: recombinant PfPK7, Kinase-Glo ATP depletion luminescence.
For experiment [8], the target named is Calcium-dependent protein kinase 4 (Plasmodium falciparum (isolate 3D7)) (UniProt Q8IBS5). Description: PfCDPK4 kinase inhibitors, biochemical, TCAMS library (AID 1159588; cut-off not given, nearly all actives have IC50 up to about 0.91 µM). The following applies: recombinant PfCDPK4, Kinase-Glo ATP depletion luminescence.

Molecules are shown by their SMILES. Unmarked numbers belong to inactive results. For some assays here: Entries with a potency or affinity are not part of this list. Activity calls are given as the source filed them. Unless noted, how the calls were made is not given here.

Sequence of Calcium-dependent protein kinase 1 (Plasmodium falciparum (isolate 3D7)) (P62344 whole entry, looked up): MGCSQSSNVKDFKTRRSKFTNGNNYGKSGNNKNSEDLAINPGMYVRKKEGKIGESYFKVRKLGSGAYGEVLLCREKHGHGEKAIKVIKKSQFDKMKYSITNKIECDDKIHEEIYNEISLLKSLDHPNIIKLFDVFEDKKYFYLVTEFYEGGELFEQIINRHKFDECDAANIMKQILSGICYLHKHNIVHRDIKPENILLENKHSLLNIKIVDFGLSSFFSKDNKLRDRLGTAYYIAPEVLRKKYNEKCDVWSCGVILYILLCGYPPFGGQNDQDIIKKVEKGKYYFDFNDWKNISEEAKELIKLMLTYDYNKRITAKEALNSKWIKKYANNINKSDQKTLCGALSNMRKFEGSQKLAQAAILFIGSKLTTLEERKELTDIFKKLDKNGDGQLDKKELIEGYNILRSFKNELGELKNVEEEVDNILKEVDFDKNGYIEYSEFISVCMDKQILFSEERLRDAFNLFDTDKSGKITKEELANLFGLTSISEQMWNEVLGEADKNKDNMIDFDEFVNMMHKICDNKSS
Sequence of Plasmodium falciparum protein kinase 6 (PK6, PF3D7_1337100) (Q8IDW1 1-305): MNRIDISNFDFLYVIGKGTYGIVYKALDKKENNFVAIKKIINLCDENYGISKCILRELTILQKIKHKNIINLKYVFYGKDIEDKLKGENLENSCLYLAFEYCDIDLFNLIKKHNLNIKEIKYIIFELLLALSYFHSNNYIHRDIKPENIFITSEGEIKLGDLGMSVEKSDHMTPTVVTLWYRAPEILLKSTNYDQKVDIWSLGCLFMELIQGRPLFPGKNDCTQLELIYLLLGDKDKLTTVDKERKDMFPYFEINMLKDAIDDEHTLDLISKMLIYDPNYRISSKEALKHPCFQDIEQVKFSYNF
Sequence of Calcium-dependent protein kinase 4 (Plasmodium falciparum (isolate 3D7)) (Q8IBS5 whole entry, looked up): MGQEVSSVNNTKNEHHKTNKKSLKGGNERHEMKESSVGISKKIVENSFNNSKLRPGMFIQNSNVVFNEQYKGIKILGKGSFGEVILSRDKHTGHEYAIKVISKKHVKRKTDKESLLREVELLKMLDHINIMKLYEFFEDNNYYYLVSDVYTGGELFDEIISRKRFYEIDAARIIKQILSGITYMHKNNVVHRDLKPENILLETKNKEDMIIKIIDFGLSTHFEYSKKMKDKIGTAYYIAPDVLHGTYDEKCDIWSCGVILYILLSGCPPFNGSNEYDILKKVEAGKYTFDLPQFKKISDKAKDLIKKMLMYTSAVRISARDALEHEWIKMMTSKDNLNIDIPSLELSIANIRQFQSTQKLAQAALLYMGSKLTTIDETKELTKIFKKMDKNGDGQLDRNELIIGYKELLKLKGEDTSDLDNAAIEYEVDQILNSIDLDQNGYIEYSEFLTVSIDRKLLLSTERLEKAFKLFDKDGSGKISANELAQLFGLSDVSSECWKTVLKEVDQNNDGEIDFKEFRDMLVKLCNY
Sequence of L-lactate dehydrogenase (Plasmodium falciparum (isolate CDC / Honduras)) (Q27743 whole entry, looked up): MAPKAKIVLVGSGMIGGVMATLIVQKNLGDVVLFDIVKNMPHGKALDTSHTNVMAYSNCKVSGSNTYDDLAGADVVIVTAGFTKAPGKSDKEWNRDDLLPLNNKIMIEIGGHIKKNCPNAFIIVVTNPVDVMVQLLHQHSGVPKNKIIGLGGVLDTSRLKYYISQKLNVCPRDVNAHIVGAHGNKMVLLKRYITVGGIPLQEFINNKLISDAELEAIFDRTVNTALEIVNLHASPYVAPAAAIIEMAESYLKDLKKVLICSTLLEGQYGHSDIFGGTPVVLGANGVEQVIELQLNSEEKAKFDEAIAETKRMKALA
Sequence of Protein kinase 7 (PK7), Plasmodium falciparum 3D7 (PF3D7_0213400) (Q7YTF7 1-343): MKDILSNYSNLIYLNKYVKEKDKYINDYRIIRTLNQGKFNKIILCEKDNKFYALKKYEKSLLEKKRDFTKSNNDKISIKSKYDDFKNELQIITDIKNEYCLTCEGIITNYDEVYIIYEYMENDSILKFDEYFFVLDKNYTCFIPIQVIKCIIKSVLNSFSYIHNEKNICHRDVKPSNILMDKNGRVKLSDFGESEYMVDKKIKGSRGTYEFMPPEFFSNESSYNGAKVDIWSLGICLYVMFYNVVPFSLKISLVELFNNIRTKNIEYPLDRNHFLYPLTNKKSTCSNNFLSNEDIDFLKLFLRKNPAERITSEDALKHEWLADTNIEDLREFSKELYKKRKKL

A word on the inhibition: it is the change of the read-out against control, counted positive when it falls. As for `CCCCOP(=O)(OCCCC)C(=Cc1ccc(O)c2ccccc12)P(=O)(OCCCC)OCCCC`, the growth inhibition is 64% (active) in experiment [1] and 84% (active) in experiment [4]. Also, the inhibition was 1% in experiment [2] and -6% in experiment [3]. For the same compound, the result in experiment [5], in experiment [6], in experiment [7] and in experiment [8] was inactive.

Consider `Cc1[nH]c(C)c(-c2ccc(Oc3ccc(O)cc3)cc2)c(=O)c1Cl`, for which the values for the growth inhibition in experiment [1] and in experiment [4] were 87% (active) and 91% (active), respectively. The inhibition is -2% in experiment [2] and -3% in experiment [3]. Moreover, the result in experiment [5], in experiment [6], in experiment [7] and in experiment [8] was inactive.

For the compound `Cc1cc(=O)c(-c2ccc(Oc3ccc(Cl)cc3Cl)cc2)c(C)[nH]1`, the results for the growth inhibition in experiment [1] and in experiment [4] were 73% (active) and 93% (active), respectively. Further, the figures for the inhibition in experiment [2] and in experiment [3] were -1% and -2%, respectively. Moreover, the result in experiment [5], in experiment [6], in experiment [7] and in experiment [8] was inactive.

Consider `CCCNC[C@@H](O)[C@H](Cc1ccccc1)NC(=O)c1cc(NCC)cc(N2CCCC2=O)c1`, for which the growth inhibition in experiment [1] is 76% (active); in experiment [4], 100% (active). Besides, the inhibition was -9% in experiment [2] and 1% in experiment [3]. In addition, the outcome in experiment [5], in experiment [6], in experiment [7] and in experiment [8] was inactive.

Take `NCC1CCCN1Cc1cccc(-c2ccc(-c3nc4ccc(C(F)(F)F)cc4[nH]3)cc2)c1` (configuration not stated): the growth inhibition in experiment [1] is 95% (active); in experiment [4] it was 100% (active). Also, the inhibition in experiment [2] is 20%; in experiment [3], 0%. Further, the result in experiment [5], in experiment [6], in experiment [7] and in experiment [8] was inactive.

In the case of `COc1cc(F)c2ncc(Cl)c(CCN3CCC(NCc4ccc5c(c4)NC(=O)CS5)CC3)c2c1`, the growth inhibition in experiment [1] was 85% (active); in experiment [4], 100% (active). Also, the figures for the inhibition in experiment [2] and in experiment [3] were 27% and -6%, respectively. Also, the outcome in experiment [5], in experiment [6], in experiment [7] and in experiment [8] was inactive.

As to `CCN(CC)CCCNC(=O)/C(=C/C=C/c1cc2cc(Cl)c(Cl)cc2[nH]1)OC`, the growth inhibition in experiment [1] is 21%; in experiment [4] it was 84% (active). The values for the inhibition in experiment [2] and in experiment [3] were 38% and -2%, respectively. The result in experiment [5], in experiment [6], in experiment [7] and in experiment [8] was inactive.

Consider `NOCCCCOc1ccc(Cl)cc1`, for which the growth inhibition was -1% in experiment [1] and 98% (active) in experiment [4]. In addition, the inhibition in experiment [2] was 2%; in experiment [3], -4%. For the same compound, the result in experiment [5], in experiment [6], in experiment [7] and in experiment [8] was inactive.

Consider `O=C(NCCCCN1CCN(c2cccc(Cl)c2Cl)CC1)c1ccc2c(c1)CCN(C1CCC1)CC2`, for which the growth inhibition in experiment [1] is 31%; in experiment [4], 95% (active). For the same compound, the results for the inhibition in experiment [2] and in experiment [3] were 97% (active) and 3%, respectively. Moreover, the result in experiment [5], in experiment [6], in experiment [7] and in experiment [8] was inactive.

Take `N#Cc1ccc(NC(=Nc2ccccc2Br)N(C2CCCCC2)C2CCCCC2)c(O)c1`: the growth inhibition is 96% (active) in experiment [1] and 99% (active) in experiment [4]. In addition, the inhibition in experiment [2] and in experiment [3] was 4% throughout. The result in experiment [5], in experiment [6], in experiment [7] and in experiment [8] was inactive.

With `CN(C)CCOc1ccc(NC(=O)NC(C)(C)c2nc(-c3ccc(Cl)c(O)c3)c(-c3ccncc3)[nH]2)cc1`, the growth inhibition in experiment [1] and in experiment [4] was 98% (active) each time. Moreover, the figures for the inhibition in experiment [2] and in experiment [3] were 22% and 5%, respectively. The outcome in experiment [5], in experiment [6], in experiment [7] and in experiment [8] was inactive.

For `CO/C(=C\C=C\c1cc2cc(Cl)c(Cl)cc2[nH]1)C(=O)NCCCN1CCN(c2cccc(OCC(=O)Nc3ccccc3)c2)CC1`, the growth inhibition is 81% (active) in experiment [1] and 100% (active) in experiment [4]. For the same compound, the values for the inhibition in experiment [2] and in experiment [3] were 49% and -1%, respectively. Also, the outcome in experiment [5], in experiment [6], in experiment [7] and in experiment [8] was inactive.

In the case of `CC1(C)N=C(N)N=C(N)N1c1ccc(Br)cc1`, the growth inhibition in experiment [1] was 4%; in experiment [4], 94% (active). Besides, the inhibition was 52% (active) in experiment [2] and 0% in experiment [3]. The result in experiment [5], in experiment [6], in experiment [7] and in experiment [8] was inactive.

For `O=C(Cn1cnc2c(nnn2Cc2ccccc2F)c1=O)Nc1ccc2c(c1)OCCO2`, the growth inhibition is 1% in experiment [1] and 86% (active) in experiment [4]. Also, the inhibition in experiment [2] was -6%; in experiment [3], -2%. Besides, the outcome in experiment [5], in experiment [6], in experiment [7] and in experiment [8] was inactive.

As for `CCOC(=O)N1CCN(CCCCNc2c3ccc(Cl)cc3nc3ccc(OC)cc23)CC1`, the growth inhibition in experiment [1] was 98% (active); in experiment [4] it was 104% (active). Besides, the inhibition in experiment [2] was 25%; in experiment [3], -5%. Also, the outcome in experiment [5], in experiment [6], in experiment [7] and in experiment [8] was inactive.

Regarding `Cn1nc(-c2ccccc2F)c2cc(C(=O)NC3CCN(Cc4ccccc4)CC3)sc21`, the growth inhibition in experiment [1] is 34%; in experiment [4], 97% (active). Further, the inhibition in experiment [2] was 5%; in experiment [3], 3%. For the same compound, the result in experiment [5], in experiment [6], in experiment [7] and in experiment [8] was inactive.

For `O=S(=O)(NCCN1CCCC1)c1ccc(-c2cccc(CNCc3ccsc3)c2)s1`, the growth inhibition in experiment [1] is 43%; in experiment [4], 90% (active). Further, the inhibition in experiment [2] was 42%; in experiment [3] it was 0%. Further, the result in experiment [5], in experiment [6], in experiment [7] and in experiment [8] was inactive.

With `Cn1ccnc1CCC(=O)Nc1ccc(Cl)cc1C(=O)Nc1ccc(Cl)cc1`, the growth inhibition was 3% in experiment [1] and 92% (active) in experiment [4]. In addition, the inhibition in experiment [2] was 28%; in experiment [3] it was 4%. Further, the result in experiment [5], in experiment [6], in experiment [7] and in experiment [8] was inactive.

For the compound `Cc1nc(-c2nc(N3CCC(C(N)=O)CC3)ncc2-c2ccsc2)sc1C`, the growth inhibition in experiment [1] was 33%; in experiment [4] it was 93% (active). Besides, the inhibition in experiment [2] was -8%; in experiment [3], -11%. Besides, the result in experiment [5], in experiment [6], in experiment [7] and in experiment [8] was inactive.
